# Measurements from publication PMC9911399, “Two distinct binding modes provide the RNA-binding protein RbFox with extraordinary sequence specificity”.
# Residue numbers refer to the chain shown, from its start. Over roughly 16,000 sequences, “ka relative to ugcaugu” has its median near 0.096; the highest 2% begin near 0.35. This is one part of a sample in which the highest values are shown more often than they occur.
# T1: RBFOX1 RRM RbFoxmut (Fox-RRM*) (Homo sapiens, UniProt Q9NWB1 109-208, R118D;E147R;N151S;E152T)
# T1 sequence: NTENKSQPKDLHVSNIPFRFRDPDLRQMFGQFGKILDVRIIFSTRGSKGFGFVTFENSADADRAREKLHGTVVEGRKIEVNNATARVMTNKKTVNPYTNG
# B1: UUCCUGU (DNA:RNA)
# RNA: GGGAGACCGGAAUUCAGAUUGUCCUUCCUGUUUAAAUCCCGUCGUAGCCACCA
# DNA 1: CAATCTGAATTCCGGTCTCCC
# DNA 2: TGGTGGCTACGACGGGATT
# B2: GGACAAA (DNA:RNA)
# RNA: B1 RNA with U25G, U26G, C27A, U29A, G30A, U31A
# DNA 1: CAATCTGAATTCCGGTCTCCC
# DNA 2: TGGTGGCTACGACGGGATT
# B3: CCCAACC (DNA:RNA)
# RNA: B1 RNA with U25C, U26C, C28A, U29A, G30C, U31C
# DNA 1: CAATCTGAATTCCGGTCTCCC
# DNA 2: TGGTGGCTACGACGGGATT
# B4: GCCACAA (DNA:RNA)
# RNA: B1 RNA with U25G, U26C, C28A, U29C, G30A, U31A
# DNA 1: CAATCTGAATTCCGGTCTCCC
# DNA 2: TGGTGGCTACGACGGGATT
# B5: UGUAAGU (DNA:RNA)
# RNA: B1 RNA with U26G, C27U, C28A, U29A
# DNA 1: CAATCTGAATTCCGGTCTCCC
# DNA 2: TGGTGGCTACGACGGGATT
# B6: UCAGUAU (DNA:RNA)
# RNA: B1 RNA with U26C, C27A, C28G, G30A
# DNA 1: CAATCTGAATTCCGGTCTCCC
# DNA 2: TGGTGGCTACGACGGGATT
# B7: AUUAGAG (DNA:RNA)
# RNA: B1 RNA with U25A, C27U, C28A, U29G, G30A, U31G
# DNA 1: CAATCTGAATTCCGGTCTCCC
# DNA 2: TGGTGGCTACGACGGGATT
# B8: CCAGAGU (DNA:RNA)
# RNA: B1 RNA with U25C, U26C, C27A, C28G, U29A
# DNA 1: CAATCTGAATTCCGGTCTCCC
# DNA 2: TGGTGGCTACGACGGGATT
# B9: GUCCGAG (DNA:RNA)
# RNA: B1 RNA with U25G, U29G, G30A, U31G
# DNA 1: CAATCTGAATTCCGGTCTCCC
# DNA 2: TGGTGGCTACGACGGGATT
# B10: GUGUAUA (DNA:RNA)
# RNA: B1 RNA with U25G, C27G, C28U, U29A, G30U, U31A
# DNA 1: CAATCTGAATTCCGGTCTCCC
# DNA 2: TGGTGGCTACGACGGGATT
# B11: GUGUUUG (DNA:RNA)
# RNA: B1 RNA with U25G, C27G, C28U, G30U, U31G
# DNA 1: CAATCTGAATTCCGGTCTCCC
# DNA 2: TGGTGGCTACGACGGGATT
# B12: CGUUUUG (DNA:RNA)
# RNA: B1 RNA with U25C, U26G, C27U, C28U, G30U, U31G
# DNA 1: CAATCTGAATTCCGGTCTCCC
# DNA 2: TGGTGGCTACGACGGGATT
# B13: GUGUGUA (DNA:RNA)
# RNA: B1 RNA with U25G, C27G, C28U, U29G, G30U, U31A
# DNA 1: CAATCTGAATTCCGGTCTCCC
# DNA 2: TGGTGGCTACGACGGGATT
# B14: GUUGUGU (DNA:RNA)
# RNA: B1 RNA with U25G, C27U, C28G
# DNA 1: CAATCTGAATTCCGGTCTCCC
# DNA 2: TGGTGGCTACGACGGGATT
# B15: UUGUGUA (DNA:RNA)
# RNA: B1 RNA with C27G, C28U, U29G, G30U, U31A
# DNA 1: CAATCTGAATTCCGGTCTCCC
# DNA 2: TGGTGGCTACGACGGGATT
# B16: GUCGUGU (DNA:RNA)
# RNA: B1 RNA with U25G, C28G
# DNA 1: CAATCTGAATTCCGGTCTCCC
# DNA 2: TGGTGGCTACGACGGGATT
# B17: GAGUUGU (DNA:RNA)
# RNA: B1 RNA with U25G, U26A, C27G, C28U
# DNA 1: CAATCTGAATTCCGGTCTCCC
# DNA 2: TGGTGGCTACGACGGGATT
# B18: GAGUUUG (DNA:RNA)
# RNA: B1 RNA with U25G, U26A, C27G, C28U, G30U, U31G
# DNA 1: CAATCTGAATTCCGGTCTCCC
# DNA 2: TGGTGGCTACGACGGGATT
# B19: GUUUGUG (DNA:RNA)
# RNA: B1 RNA with U25G, C27U, C28U, U29G, G30U, U31G
# DNA 1: CAATCTGAATTCCGGTCTCCC
# DNA 2: TGGTGGCTACGACGGGATT
# B20: GUGUCGU (DNA:RNA)
# RNA: B1 RNA with U25G, C27G, C28U, U29C
# DNA 1: CAATCTGAATTCCGGTCTCCC
# DNA 2: TGGTGGCTACGACGGGATT
# Target: T1, RBFOX1 RRM RbFoxmut (Fox-RRM*)
# Experiment: EMSA; HiTS-Eq, 1 nM pool, 10 min; buffer printed only for the single-RNA assays: 10 mM Tris pH 7.5, 150 mM NaCl, 3.4 mM EDTA, 0.001% NP-40, 30 C
# Details: tags: His6 N-terminal (pET28a); label: 5' 32P
# How it was run: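 A pool of RNA with 7 randomized nucleotides, 5′-radiolabelled and with DNA-annealed flanks, was equilibrated at 1 nM for 10 min in 50 µL with purified RbFox RRM, wild type or mutant, across increasing protein concentrations. Free RNA was separated by 8% native PAGE, excised, reverse-transcribed, barcoded by PCR and sequenced. Relative association constants were obtained from read-count changes of each RNA species versus the control reaction and normalised to the cognate motif.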
row,Binder,binding signal
1,B1,0.0952 KA relative to UGCAUGU
2,B2,0.0761 KA relative to UGCAUGU
3,B3,0.0535 KA relative to UGCAUGU
4,B4,0.0608 KA relative to UGCAUGU
5,B5,0.118 KA relative to UGCAUGU
6,B6,0.116 KA relative to UGCAUGU
7,B7,0.146 KA relative to UGCAUGU
8,B8,0.126 KA relative to UGCAUGU
9,B9,0.129 KA relative to UGCAUGU
10,B10,0.166 KA relative to UGCAUGU
11,B11,0.68 KA relative to UGCAUGU
12,B12,0.133 KA relative to UGCAUGU
13,B13,0.371 KA relative to UGCAUGU
14,B14,0.224 KA relative to UGCAUGU
15,B15,0.315 KA relative to UGCAUGU
16,B16,0.187 KA relative to UGCAUGU
17,B17,0.138 KA relative to UGCAUGU
18,B18,0.361 KA relative to UGCAUGU
19,B19,0.462 KA relative to UGCAUGU
20,B20,0.164 KA relative to UGCAUGU
